Bioassay records from PubChem BioAssay.
Only some compounds are listed: those with a hit (about 3.5% of all), similar ones and a draw of the others.
Anthrax LF prot = inhibitors of Bacillus anthracis lethal factor protease. inhibition, % at 10 µM. multiplex microsphere protease cleavage assay, LF. 0.12% of 360,000 active
BoNT-A LC inh2 = BoNT A light chain protease inhibition; multiplex microsphere protease substrate cleavage, flow cytometry; inhibition, % at 10 µM; 0.17% of 360,000 active; AID 588499
BoNT-F LC inh = inhibitors of Botulinum neurotoxin F light chain protease; Multiplex microsphere protease cleavage assay, flow cytometry; inhibition, % at 10 µM; 0.22% of 360,000 active; in the data active means inhibition above about 35%, passing the limit was not always enough; inconclusive means no clear call, values can overlap the other calls
Bead autofluor = compound fluorescence in toxin protease inhibitor counterscreen; AID 624483; fluorescence intensity (no concentration beside the values); compound autofluorescence counterscreen, microsphere flow cytometry; stronger effect = higher value; 3.1% of 360,000 active; in the data active means fluorescence intensity above about 16000; inconclusive means no clear call, values can overlap the other calls
A number is an active result; - = inactive; ? = inconclusive. Unless noted, no stated cut-off is given here; in the data, active means inhibition above about 30%; inconclusive means no clear call, values can overlap the other calls; inactive means below that.

SMILES	Anthrax LF prot	BoNT-A LC inh2	BoNT-F LC inh	Bead autofluor
Cn1c(=O)c2c(nc(Br)n2CC(=O)C23CC4CC(CC(C4)C2)C3)n(C)c1=O	-	-	-	16360
CC(C)CNC(=O)CSc1nc(-c2cccs2)cc(C(F)(F)F)n1	-	-	38	-
NC(=O)CN1CCCC1=O	-	-	-	-
CSc1nc(-c2ccccc2)ccc1C(N)=O	-	?	-	21978
CCc1ccc(N2CC(C(=O)NC3CCCCC3C)CC2=O)cc1 (stereo not drawn)	-	-	-	-
COc1ccc(CN2CCNC(=O)C2CC(=O)N2CCCN(C(C)=O)CC2)c(OC)c1 (stereo not drawn)	-	-	-	-
Cc1ccc2cc(C(c3nnnn3C3CCCC3)N(Cc3ccco3)Cc3cccs3)c(=O)[nH]c2c1 (stereo not drawn)	-	-	-	24754
COc1cccc(CN(CC2CCCO2)S(=O)(=O)c2ccc(S(=O)(=O)N(C)C)cc2)c1 (stereo not drawn)	-	-	-	22709
COc1ccccc1/C=C/C1=NC(=C\C=C/c2ccccc2)/C(=O)O1	-	-	58.4	-
COc1cc(OC)c(C(=O)Nc2ccc(S(=O)(=O)Nc3ncccn3)cc2)cc1OC	-	-	-	21604
O=C(c1cc(-c2ccc(Cl)c(Cl)c2)on1)N1CCN(c2ccccc2)CC1	-	-	-	21958
O=C1[C@H]2[C@@H](c3ccccc3)N[C@]3(CCCN(Cc4ccc(F)cc4)C3=O)[C@H]2C(=O)N1Cc1ccccc1	-	-	-	-
CCCC/C(O)=C1\C(=O)CC(C)(C)CC1=Nc1ccccc1OC	-	-	-	20312
Cc1ccc(Sc2ccc(NC(=O)c3ccc(S(C)(=O)=O)cc3Cl)cc2)cc1	-	?	-	21237
O=C(Nc1ccc(S(=O)(=O)N2CCOCC2)cc1)C1CC(=O)N(c2ccc(F)cc2)C1 (stereo not drawn)	-	-	-	-
Cc1cccc(-n2nnnc2SCn2nnc3ccccc3c2=O)c1	-	-	-	20246
O=S(=O)(c1ccc2c(c1)OCCO2)N1CCC(c2nc3ccccc3[nH]2)CC1	-	-	-	22441
COc1ccc(NC(=O)c2c(OC)cccc2OC)c(OC)c1	-	-	-	16438
CCCCCCC(C)NC(=S)Nc1cc(S(=O)(=O)N(C)C)ccc1C (stereo not drawn)	-	-	-	-
COc1ccc(NC(=O)c2oc3ccccc3c2NC(=O)C2CC2)cc1	-	-	-	20675
Cc1ccccc1-c1nc(CN2CCC(C(=O)NCCCN3CC(C)CC(C)C3)CC2)c(C)o1 (stereo not drawn)	-	-	-	22754
COc1ccc(NS(=O)(=O)c2cccc(C(=O)N3CCN(C/C=C/c4ccccc4)CC3)c2)cc1	-	-	-	-
Cc1ccc(NC(=O)Cn2cccc2)cc1	-	-	-	-
Cc1cc(=O)oc2cc(OCC(=O)Nc3nnc(CC(C)C)s3)ccc12	-	-	35	-
C=CCNC(=O)CCCCCNS(=O)(=O)c1ccc(OC)cc1	-	-	-	23119
SMILES	Anthrax LF prot	BoNT-A LC inh2	BoNT-F LC inh	Bead autofluor
CCOc1cc(NC(=O)c2ccco2)c(OCC)cc1NC(=O)Cc1ccc(OC)c(OC)c1	-	-	-	20919
COc1ccccc1NC(=O)CN1CCC(c2nc3ccc(C)cc3[nH]2)CC1	-	-	-	-
O=C(CSc1nn(-c2ccccc2)c(=S)s1)NC(=O)NCc1ccco1	-	-	-	23530
COc1cccc2nc3c(C(=O)NCCN(C)C)cccc3cc12	-	-	-	-
COc1cc(N2CCCC2)c(OC)cc1/C=C(/C#N)c1cccc(F)c1	-	-	48	23531
Cc1ccc(C=Nc2cc([N+](=O)[O-])ccc2C)s1	-	-	-	-
CN(C(=O)CSc1nc(-c2cccs2)nc2ccccc12)C1CCS(=O)(=O)C1 (stereo not drawn)	-	-	-	-
CN(C)C(CNC(=O)CNC(=O)c1ccc(Br)cc1)c1ccccc1 (stereo not drawn)	-	-	-	-
COc1ccccc1NC(=O)N1CCC(c2nc3cc(C)c(C)cc3[nH]2)CC1	-	-	-	-
CCC(C)c1c(O)nc(SCC(=O)N2CCCCCC2)[nH]c1=O (stereo not drawn)	-	-	-	-
COc1ccc(NC(=O)c2ccccc2SC)c(OC)c1	-	-	-	-
Cc1cc(C)c(-c2cc(C(F)(F)F)no2)c(=O)[nH]1	-	?	-	17034
CC(=O)Nc1ccc(NC(=O)CSc2nnc(CNc3ccc(F)cc3)n2CC2CCCO2)cc1 (stereo not drawn)	-	-	-	-
COc1cccc(-c2cc(C(=O)Nc3c(C)nn(Cc4ccccc4)c3C)no2)c1	-	-	-	-
Cc1ccc2nc(-c3cccc(Br)c3)c(Cc3cccc(Cl)c3)n2c1	-	-	-	-
Cc1ccccc1-c1cc2nc(NCc3ccc(N(C)C)cc3)n(C)c(=O)c2s1	-	-	-	-
N#Cc1cnc(=S)n(-c2cc(C(F)(F)F)cc(C(F)(F)F)c2)c1N	-	-	-	-
CCN(CC)S(=O)(=O)c1ccc2c(c1)nc(SCC(=O)N(C)C1CCS(=O)(=O)C1)n2CC (stereo not drawn)	-	-	-	-
CCOC(=O)Cc1csc(NC(=O)c2c(-c3ccccc3)noc2C)n1	-	-	-	-
